Our source for the INHIBITION values is ChEMBL document CHEMBL4513216, “Probing the Open Global Health Chemical Diversity Library for Multistage-Active Starting Points for Next-Generation Antimalarials” (ACS Infect Dis, 2020).

Screen size: about 65,000 compounds; about 2,100 (3.2%) showed an effect of 50% or more. The median lay at about -52%. This is one part of a sample in which strong results are shown more often than they occur.

This test relates to Plasmodium falciparum. As to the kind of experiment: Screen against P. falciparum Asexual Blood Stage (ABS), at 5uM. The class given is functional, Dd2. Particulars: tested at 5 uM.
For the molecule `CNC(=O)c1cc2c(nc1NCC(C)C)CCN(c1ncccn1)CC2`, the INHIBITION is -98.4%.
As for `CNc1cncc(C2CCN(C(=O)c3coc(C)n3)CC2)n1`, the INHIBITION is recorded as -43%.
Consider `CCc1cnc(C)nc1NCCN1CCCCCC1`, for which the INHIBITION stood at 44.7%.
With `CC1CCCN(Cc2c(C3CC3)n(CC(=O)N(C)C)c3ncccc23)C1` (stereo unspecified) the figure was -59.9%.
Turning to `O=S(=O)(c1ccc(-c2cnco2)cc1)N1CCCC2(CCNCC2)CC1`, the INHIBITION turned out to be 8.22%.
`CCc1[nH]c2c(CNC(=O)[C@@H]3CCCN3C)cc(C)cc2c1C`: the INHIBITION is on record as 60.4%.
Turning to `CC(C)c1nccc(CN2CCC(O)(CN3CCCCC3)C2)n1` (stereo unspecified), the INHIBITION is 32.8%.
Under `O=C1N(CCO)CCCC12CCN(Cc1nnc(C3CC3)o1)C2` (stereo unspecified) stands -77.7%.
With `Cc1cnn(C2CN(c3ccccc3S(=O)(=O)C(F)(F)F)C2)c1` the figure was -111%; with `CC(C)(NCc1cccc(C(N)=O)c1)c1ccc2c(c1)OCO2`, 19.8%.
`Cc1ccc(CN(CCN(C)C)Cc2ncc[nH]2)s1`: the INHIBITION amounted to -73.3%.
Regarding `Cn1cc(CNC2CCC(O)CC2)c(-c2cc3ccccc3o2)n1` (stereo unspecified), the INHIBITION was -29%.
With `COCCNCc1cc2c(C)cc(C)cc2n2c(=O)n(C)nc12` the figure was -43%.
For `CCOc1ccc(N(C)Cc2nnc(C3CC3)o2)cc1`, the INHIBITION is on record as 61.5%.
Turning to `Cc1nnsc1CN1C[C@H]2CC[C@@H](C1)N(Cc1ccccc1)C2`, the INHIBITION is -69.4%.
For the molecule `CCN(c1ccc(C(=O)NCc2cc[nH]n2)cc1)C(C)C`, the INHIBITION is given as 60.1%.
Take `O=C(Cc1cccs1)Nc1cnn(C2CCOCC2)c1`: the INHIBITION is listed as -142%.
With `CN1CCN(C(=O)[C@H]2C[C@@H]3CCN(c4ncc(F)cn4)C[C@@H]3O2)CC1` the figure was -116%; with `CN1CC[C@]2(CN(CC3CCOC3)C[C@H]2c2ccccc2)C1=O` (stereo partly specified), -65.9%; with `Clc1ccc(CN(CCN2CCOCC2)Cc2cccnc2)cc1Cl`, 53.8%.
With `COc1ccc(NC(=O)c2cnc(N3CCN(C)CC3)nc2C)cc1` the figure was -103%; with `CC(C)CN1CC[C@@H]2[C@@H]1CCN2S(=O)(=O)c1cccs1`, 17.9%.
With `COc1ccccc1-c1ccc(C(=O)N2C[C@@H]3CC[C@H]2CN(C)C3)cc1`, the INHIBITION is -93.3%.
For the molecule `Cc1noc(C)c1CN1CCC2(COCc3cnc(N(C)C)nc32)C1` (stereo unspecified), the INHIBITION is 26.7%.
With `CCN(CC)C1CCN(C(=O)c2cc(-n3cccn3)ccc2Cl)CC1` the figure was 65.1%.
With `CSCc1noc(CNC(=O)C2CCN(C3CCCCC3)CC2)n1`, the INHIBITION is given as -24.2%.
With `CC(C)c1nc(C2CCCN2Cc2ccncc2Cl)no1` (stereo unspecified) the figure was -53.3%; with `CCCN1C[C@@H]2CC[C@H]1CN(Cc1ccc(-n3cccn3)cc1)C2`, 30.8%.
With `COc1cccc(CNCc2ccnc(N3CCOCC3)c2)c1OC` the figure was -35.6%.
On to `Cc1nnc(Nc2cccc(C3CCN(Cc4ncc[nH]4)CC3)n2)s1`, for which the INHIBITION was determined as 31.6%.
Take `OC1(CNCc2cnc(N3CCOCC3)nc2)CCCCC1`: the INHIBITION turned out to be -74.5%.
`CN1CCC(c2cccc(Cc3ccc(C(F)(F)F)cc3)n2)CC1`: the INHIBITION turned out to be 52.5%.
As for `COC1CCN(c2ccc(NC(=O)C3CC3)cc2C(F)(F)F)CC1`, the INHIBITION is given as 7.84%.
For `COCCN1CCC(CNC(=O)c2cc(Cl)c[nH]2)CC1`, the INHIBITION is -2.76%.
Take `c1coc(-c2nc(CN3CCCC(Cn4cncn4)C3)cs2)c1` (stereo unspecified): the INHIBITION is recorded as -19.5%.
Regarding `CCNc1nc2c(s1)C(=O)CN(C(=O)NCc1ccccc1)C2`, the INHIBITION stood at -146%.
On to `CN(C)CC(Nc1nc(N)nc2c1CCNCC2)c1ccccc1` (stereo unspecified), for which the INHIBITION is listed as -104%.
On to `COc1ccc2[nH]cc(-c3ccnc(N4CCC(C)CC4)n3)c2c1`, for which the INHIBITION worked out at -172%.
For `O=C1CC2(CCN(Cc3ccoc3)CC2)CN1Cc1cc(F)cc(F)c1`, the INHIBITION is listed as 56.5%.
As to `Cc1cc(N2CCN(C(=O)c3cc(Cl)c[nH]3)CC2)nc(N)n1`, the INHIBITION is on record as 69.8%.
For the molecule `Cc1cc(C)c(C(=O)N2CCCC(O)(CN3CCCC3)C2)cc1C` (stereo unspecified), the INHIBITION worked out at -30.5%.
In the case of `CNS(=O)(=O)c1cccc(C(C)NCc2ccncc2)c1` (stereo unspecified), the INHIBITION was -51.1%.
In the case of `Cc1[nH]ncc1C(=O)N1CCCN(Cc2nccn2C(C)C)CC1`, the INHIBITION is listed as 11.1%.
As to `Cc1nc(C)n(C2CCCN(C(=O)COc3ccccc3)C2)n1` (stereo unspecified), the INHIBITION is reported as -30.7%.
With `CCOCC(O)CN1CCN(C(=O)C2CCCCC2)CC1` (stereo unspecified) the figure was -108%; with `Cc1ccc(C(C(=O)NCCN2CCC(CO)CC2)N(C)C)cc1` (stereo unspecified), -9.75%; with `CC(=O)N1CCc2nc(N3CCCC3)nc(C)c2C1`, 53.8%.
In the case of `COc1cc(N2CCCC3(CCN(c4cccnc4)C3=O)C2)ncn1` (stereo unspecified), the INHIBITION is -14.1%.
Under `COc1cccc(CNC2CCSC2)c1OC` (stereo unspecified) stands -18.4%; under `Cc1noc(C)c1CN1CCC2(CCN(Cc3cccc(F)c3)CC2)C1`, 67.9%; under `CC(C)CNC(=O)c1nc(COc2ccc3c(c2)OCO3)no1`, -58.7%.
In the case of `NCCn1nc(C2CCN(C(=O)Cc3ccccc3)C2)c2nccnc21` (stereo unspecified), the INHIBITION was -28.7%.
For the molecule `OC1(CN2CCCC2)CCCN(Cc2c[nH]c(CC3CCCC3)n2)C1` (stereo unspecified), the INHIBITION is recorded as 37.2%.
Under `Cc1cc(C2CCCN(CC(=O)N3CCCc4ccccc43)C2)n[nH]1` (stereo unspecified) stands -8.74%.
Under `O=C(c1cnco1)N1CCC(Cc2cnc3ccccc3c2)CC1` stands -56.6%; under `Cc1noc(C(C)C)c1C(=O)NCC1CCCN1Cc1ccccc1` (stereo unspecified), 65.7%.
As for `CN(C)CC1CN(Cc2nc(-c3cccnc3)no2)CCO1` (stereo unspecified), the INHIBITION is -51.1%.
For the molecule `CCc1ccc(S(=O)(=O)N2CCN(CCn3ccnc3)CC2)cc1`, the INHIBITION was -45.4%.
As to `COCCN1CCN(Cc2cnc(C(C)C)nc2)CC1`, the INHIBITION is on record as -72.3%.
On to `CCN1CC(CN(C)Cc2nc(-c3cccc(C)c3)oc2C)CC1=O` (stereo unspecified), for which the INHIBITION was found to be -142%.
In the case of `Nc1cc(-c2c[nH]nc2C2CCCCN2C(=O)C2CCCC2)ccn1` (stereo unspecified), the INHIBITION came to -12.7%.
Under `CC(C)n1nc(CN(C)C)c2c1CN(CC1CC1)CC2` stands -87.1%.
Take `CN1CCCN(c2nccc(-c3c[nH]nc3-c3ccncc3)n2)CC1`: the INHIBITION is given as 66.9%.
As for `CSc1ccc(CNC(c2ccc(F)cc2)c2nccn2C)cc1` (stereo unspecified), the INHIBITION was -107%.
`Cc1cccc(CN2CCCC3(Cc4ccccc4CNC3=O)C2)n1` (stereo unspecified): the INHIBITION is on record as -31.3%.
For `CC(Cn1ccnc1)NC(=O)N1CCN(Cc2ccncc2)CC1` (stereo unspecified), the INHIBITION is -125%.
Take `CC(C)CCN1C(=O)c2ccc(C(=O)NCCc3c[nH]cn3)cc2C1=O`: the INHIBITION is -19.2%.
Consider `O=C(Cc1cccc(Cl)c1)N[C@@H]1CCNC[C@H]1O`, for which the INHIBITION is -75.4%.
In the case of `CC(C)c1nn(C)c(N(C)C)c1CNCc1cccc2cccnc12`, the INHIBITION came to 67.5%.
Under `CCN(CC)Cc1ccc(C(=O)NC2CCc3cc(Br)ccc32)o1` (stereo unspecified) stands 47.7%.
In the case of `CC(C)CC(C)NC1CCN(c2cccc(-c3cscn3)c2)CC1` (stereo unspecified), the INHIBITION worked out at 51.8%.
For the molecule `CCC[C@H]1CN(S(=O)(=O)c2cc(C)ccc2F)C[C@@H]1N`, the INHIBITION was 52.5%.
`O=C(c1ccc2[nH]ccc2c1)N1Cc2nc(CN3CCCCC3)oc2C1`: the INHIBITION worked out at -72.8%.
Turning to `CCOc1ccc(OCC)c(NCc2cc(C)on2)c1`, the INHIBITION is on record as -105%.
Regarding `CC(C)(C)CN1CCCC12CCN(S(=O)(=O)c1ccccc1)C2` (stereo unspecified), the INHIBITION is given as 32.5%.
For the molecule `CC(Cn1cncn1)NC(=O)N1CC2(CCCC2)c2ccccc21` (stereo unspecified), the INHIBITION is given as -89%.
As to `O=C(Cc1ccc2c(c1)CCCC2)N[C@@H]1CC[C@@H](n2ccnc2)[C@@H]1O`, the INHIBITION is on record as -119%.
Consider `O=C(CCN1CCCC(CC2CC2)(C(=O)O)C1)NC1CCCC1` (stereo unspecified), for which the INHIBITION is given as -79.9%.
In the case of `CCC1c2ccccc2CCN1CCCS(C)(=O)=O` (stereo unspecified), the INHIBITION is reported as -4.08%.
Under `CC(C)N1CCc2[nH]nc(C(=O)N3CCOCC3)c2C1` stands 55.6%; under `Cn1cc(NC(=O)N2CCC2c2ccccc2)ccc1=O` (stereo unspecified), 54.8%; under `C/C=C(\C)CN1C[C@H](c2cccc(OC)c2)[C@@H](N)C1`, 65.6%.
For `CN(Cc1ccco1)C[C@@H]1OC[C@H]2CN(Cc3nccs3)CC[C@H]21`, the INHIBITION is listed as -48.2%.
For `Cc1occc1C(=O)N1C[C@@H]2OCCN(CCN3CCCC3)[C@@H]2C1`, the INHIBITION is reported as -86.8%.
In the case of `Cc1nn(C)c2cn(C(C)C(=O)NCc3cccc(F)c3)nc12` (stereo unspecified), the INHIBITION is recorded as -32%.
With `CSCCCN1CCCC(Cn2ccnc2)C1` (stereo unspecified) the figure was -62%; with `Cc1cnn(CCNCc2ccc(OCc3noc(C)n3)cc2)c1`, -14.8%; with `O=C(Nc1ccnc(OC2CCOC2)c1)c1ccccc1Cl` (stereo unspecified), -34.1%.
In the case of `CNC(=O)c1cn[nH]c1C1(C)CCCN(Cc2ccccc2OC)C1` (stereo unspecified), the INHIBITION is given as 31.1%.
On to `Cc1nc(-c2cc(F)c3c(c2)CC(CN)O3)c[nH]1` (stereo unspecified), for which the INHIBITION is on record as 53.7%.
Regarding `CCn1cc(CNC(=O)CC(C)C)cn1`, the INHIBITION was -153%.
`CC(c1ccc(F)cc1F)N1CCN(CCC(=O)NC(N)=O)CC1` (stereo unspecified): the INHIBITION came to 64%.
`CSc1ccc(C(CNC(C)=O)N2CCc3sccc3C2)cc1` (stereo unspecified): the INHIBITION was -77.1%.
Regarding `CC(C)c1nnc2n1CCN(C(=O)c1cc(Cl)c[nH]1)C2`, the INHIBITION is given as 5.02%.
`OC[C@H]1CN(Cc2c(Cl)cncc2Cl)C[C@H]1CN1CCOCC1`: the INHIBITION is -53.1%.
Under `Cc1ccsc1CN1CCc2c(nc(N3CCCCC3C)[nH]c2=O)C1` (stereo unspecified) stands -14.7%.
`CN(C)C(=O)CC1CC2(CCN(Cc3ccco3)CC2)c2ccccc21` (stereo unspecified): the INHIBITION was 24.7%.
Take `CCn1cc(CN2CCN(Cc3cc(C)cc(C)c3)C(=O)C2)cc1C#N`: the INHIBITION is listed as 68.4%.
For the molecule `CCc1nc(C2CCCN2Cc2nc3ccccc3o2)no1` (stereo unspecified), the INHIBITION is reported as -23.2%.
`CC(C)CNC(=O)c1cccc(CN2CCc3c(ncn3C)C2)c1`: the INHIBITION was -103%.
Take `Cn1cc(NC(=O)N2CCCC2c2cccnc2)ccc1=O` (stereo unspecified): the INHIBITION is reported as -8.15%.
Under `Cc1cccc(C2CCCCCN2Cc2cn(C)nc2C)c1` (stereo unspecified) stands 35.4%; under `Cc1cnc(N2CCC3(CC2)CC3CNC(=O)C2CCC2)nc1` (stereo unspecified), -57.8%.
As to `COc1ccc(CC2(CO)CCN(c3cc(C(N)=O)ccn3)CC2)cc1`, the INHIBITION is on record as -129%.
For `CNCc1cc(C)n(-c2ccccc2OC)c1C`, the INHIBITION was 30.8%.
In the case of `Cc1cc(C(=O)N2CCNC(=O)C2)c(C)n1Cc1ccccn1`, the INHIBITION is on record as -68.6%.
